Source: PubChem BioAssay (Tox21)
Where “and” joins values, the source holds several entries; their conditions need not be identical. Identical values can stand only once. Inconclusive results are not listed. Calls of active or inactive are those of the source. Unless noted, the call rests on the fitted dose curve; in most records, active means well fitted inhibition curve with a large enough effect in the repeat runs; inconclusive means weak or mixed curves; inactive means no such curve, though single readings can be large or run the other way.

Target: Acetylcholinesterase (Homo sapiens) (UniProt P22303)
Sequence (P22303 whole entry, looked up): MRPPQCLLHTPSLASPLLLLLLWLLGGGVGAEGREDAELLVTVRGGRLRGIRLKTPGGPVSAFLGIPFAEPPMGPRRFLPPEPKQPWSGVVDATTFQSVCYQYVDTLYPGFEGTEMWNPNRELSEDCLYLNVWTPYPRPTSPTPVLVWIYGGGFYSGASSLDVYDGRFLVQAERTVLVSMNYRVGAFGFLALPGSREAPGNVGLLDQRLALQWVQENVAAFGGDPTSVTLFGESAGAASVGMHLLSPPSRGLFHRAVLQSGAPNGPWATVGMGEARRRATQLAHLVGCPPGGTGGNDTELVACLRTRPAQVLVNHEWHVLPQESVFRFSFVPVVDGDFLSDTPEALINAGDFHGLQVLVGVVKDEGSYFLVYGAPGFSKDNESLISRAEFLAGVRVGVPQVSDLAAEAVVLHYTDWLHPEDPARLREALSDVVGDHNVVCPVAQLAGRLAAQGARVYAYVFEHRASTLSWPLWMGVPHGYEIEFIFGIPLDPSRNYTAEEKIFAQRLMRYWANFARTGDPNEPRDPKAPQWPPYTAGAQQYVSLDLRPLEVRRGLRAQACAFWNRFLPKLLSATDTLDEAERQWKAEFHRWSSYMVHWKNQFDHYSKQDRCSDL
Assay: Acetylcholinesterase (AChE) small molecule antagonists: enzyme-based qHTS assay with human liver microsomes (AID 1347399; calls by dose curve; further: nearly all actives have a fitted effect of over 60% in size)
Details: Potency: qHTS inhibition; series mostly up to 115 µM; activity change, negative = inhibition: at the top concentration
Outline: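 Recombinant human AChE (50 mU/mL in the enzyme mix) and human liver microsomes (0.25 mg/mL final) were preincubated with compound and NADPH (0.25 mg/mL final) for 30 min at 37 C. Acetylthiocholine/DTNB was then added; thiocholine was read colorimetrically after 10 min at room temperature.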
On the % scale 0 is the no-effect control and ±100 the full control effect.

SMILES	activity change, negative = inhibition	Potency
N#Cc1ccc(O)cc1	-0.472% (inactive)	
CS(=O)(=O)c1ccc(C(=O)C2C(=O)CCCC2=O)c([N+](=O)[O-])c1	1.13% (inactive)	
CC(C)CCCCCCCOP(=O)(Oc1ccccc1)Oc1ccccc1	0.648% (inactive)	
Nc1ccc(Cc2ccc(N)c(Cl)c2)cc1Cl	-0.84% (inactive)	
CC(=[OH+])/C=C(/C)[O-].CC(=[OH+])/C=C(\C)[O-].CC(=[OH+])/C=C(\C)[O-].[Fe]	0.792% (inactive)	
FC(Cl)(Cl)Cl	0.341% (inactive)	
CCOC(=O)OC1=C(c2cc(C)ccc2C)C(=O)NC12CCC(OC)CC2 (centres undefined)	-2.44% (inactive)	
Cn1cc(C2=C(c3cn(C4CCN(Cc5ccccn5)CC4)c4ccccc34)C(=O)NC2=O)c2ccccc21	-0.332% [at 53 µM] (inactive)	
CC[C@H]1C[C@@H]2C[C@H]3c4[nH]c5ccc(OC)cc5c4CCN(C2)[C@@H]13	-2.62% (inactive)	
CCC(C)(C)C(=O)OC1=C(c2ccc(Cl)cc2Cl)C(=O)OC12CCCCC2	0.53% (inactive)	
Nc1ccc(Cl)cc1C(=O)c1ccccc1	8.08% (inactive)	
CC(C)(C)c1ccc(CSc2cnn(C(C)(C)C)c(=O)c2Cl)cc1	1.93% (inactive)	
ClCc1ccc(Cl)cc1Cl	-0.306% (inactive)	
O=C(O)COc1nc(Cl)c(Cl)cc1Cl	15.6% (inactive)	
Nc1ccccc1C(=O)Oc1ccc2ccccc2c1	-10.4% (inactive)	
Clc1ccc(-c2ccccc2)cc1	-1.45% (inactive)	
COc1ccc([N+](=O)[O-])cc1O	-4.53% [at 53 µM] (inactive)	
CC(C)(C)c1cc([N+](=O)[O-])cc(C(C)(C)C)c1O	3.13% (inactive)	
Clc1ccc(Oc2ccccc2)cc1	1.48% (inactive)	

SMILES	activity change, negative = inhibition	Potency
C[C@@H](Oc1ccc(Cl)cc1Cl)C(=O)O	11.1% (inactive)	
COc1ccc(OC)c(C=O)c1	0.204% (inactive)	
SCc1ccco1	5% (inactive)	
Cc1cc(C)c(C2=C(OC(=O)CC(C)(C)C)C3(CCCC3)OC2=O)c(C)c1	-1.23% (inactive)	
c1ccc(Nc2ccc3ccccc3c2)cc1		inactive
CC(=O)/C=C/c1ccc2c(c1)OCO2	0.565% (inactive)	
CCCN(CCC)CCc1c[nH]c2ccccc12	-5.9% (inactive)	
CC(C)Oc1cccc(NC(=O)c2ccccc2C(F)(F)F)c1	1.34% (inactive)	
OC(Cc1ccccc1Cl)(Cn1cncn1)C1(Cl)CC1 (centres undefined)	1.38% (inactive)	
C[CH2][Hg][N]1C(=O)C2C(C1=O)C1(Cl)C(Cl)=C(Cl)C2(Cl)C1(Cl)Cl (centres undefined)	-0.312% [at 23.6 µM] (inactive)	
CCOCn1c(-c2ccc(Cl)cc2)c(C#N)c(Br)c1C(F)(F)F	0.237% (inactive)	
CCN(CC)C(=S)[S-].CCN(CC)C(=S)[S-].[Zn+2]	-0.853% (inactive)	
COP(=S)(OC)Oc1cc(Cl)c(Br)cc1Cl	0.315% (inactive)	
CC(=O)C(Cl)(Cl)Cl	59.9% (inactive)	
[CH3][Hg][Cl]	-2.43% (inactive)	
Clc1ccc(C(Cl)(Cl)Cl)c(Cl)c1	-1.53% (inactive)	
Oc1ccc(C(c2ccc(O)cc2)(C(F)(F)F)C(F)(F)F)cc1		inactive
CC(C)(O)c1cnn2c(-c3ccc(F)c(-c4c(F)cccc4C#N)c3)cnc2n1	3.9% (inactive)	

Target: Cytochrome P450 2D6 (Homo sapiens) (UniProt P10635)
Sequence (P10635 whole entry, looked up): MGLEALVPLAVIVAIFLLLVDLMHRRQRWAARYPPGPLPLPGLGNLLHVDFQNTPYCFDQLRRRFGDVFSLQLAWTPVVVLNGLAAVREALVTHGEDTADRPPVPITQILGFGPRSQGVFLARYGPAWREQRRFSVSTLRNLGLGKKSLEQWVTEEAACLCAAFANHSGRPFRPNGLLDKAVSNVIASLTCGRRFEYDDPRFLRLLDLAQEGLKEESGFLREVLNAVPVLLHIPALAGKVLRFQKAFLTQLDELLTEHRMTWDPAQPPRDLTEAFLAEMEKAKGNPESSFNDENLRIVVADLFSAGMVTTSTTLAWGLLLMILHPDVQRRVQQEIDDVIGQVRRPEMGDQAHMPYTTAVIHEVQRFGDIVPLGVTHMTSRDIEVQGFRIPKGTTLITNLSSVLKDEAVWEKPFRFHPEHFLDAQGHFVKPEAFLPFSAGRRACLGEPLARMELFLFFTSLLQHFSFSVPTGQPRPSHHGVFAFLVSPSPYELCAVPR
Assay: Cytochrome P450 Family 2 Subfamily D Member 6 (CYP2D6) small molecule antagonists: luciferase reporter qHTS assay (AID 1671196); further: nearly all actives have a fitted effect of over 50% in size; further: potency means the concentration at half of the fitted maximal effect
Details: P450-Glo CYP2D6 enzyme assay, luciferin luminescence, 1 h; series mostly up to 115 µM; activity change, negative = inhibition: at the top concentration
Outline: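 Quantitative HTS of Tox21 chemicals against CYP2D6 using a luminescent proluciferin substrate. After NADPH addition, 1 h room-temperature reaction; luminescence recorded 20 min post detection reagent.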

SMILES	activity change, negative = inhibition	Potency
FC(Cl)(Cl)Cl	-20.8% (inactive)	
CCOC(=O)OC1=C(c2cc(C)ccc2C)C(=O)NC12CCC(OC)CC2 (centres undefined)	-22% (inactive)	
Cn1cc(C2=C(c3cn(C4CCN(Cc5ccccn5)CC4)c4ccccc34)C(=O)NC2=O)c2ccccc21	-11.5% [at 53 µM] (inactive)	
CC[C@H]1C[C@@H]2C[C@H]3c4[nH]c5ccc(OC)cc5c4CCN(C2)[C@@H]13		0.698 µM (active)
CCC(C)(C)C(=O)OC1=C(c2ccc(Cl)cc2Cl)C(=O)OC12CCCCC2	-17% (inactive)	
ClCc1ccc(Cl)cc1Cl	-14.9% (inactive)	
O=C(O)COc1nc(Cl)c(Cl)cc1Cl		6.48 µM (active)
Clc1ccc(-c2ccccc2)cc1	-0.0022% (inactive)	
COc1ccc([N+](=O)[O-])cc1O	-0.371% [at 53 µM] (inactive)	
Clc1ccc(Oc2ccccc2)cc1	-13.1% (inactive)	
COc1ccc(OC)c(C=O)c1	-15.9% (inactive)	
Cc1cc(C)c(C2=C(OC(=O)CC(C)(C)C)C3(CCCC3)OC2=O)c(C)c1	-15.9% (inactive)	
CCCN(CCC)CCc1c[nH]c2ccccc12		0.351 µM (active)
C[CH2][Hg][N]1C(=O)C2C(C1=O)C1(Cl)C(Cl)=C(Cl)C2(Cl)C1(Cl)Cl (centres undefined)		16.9 µM (active)
[CH3][Hg][Cl]	-18.3% (inactive)	

Target: Cytochrome P450 2C19 (Homo sapiens) (UniProt P33261)
Sequence (P33261 whole entry, looked up): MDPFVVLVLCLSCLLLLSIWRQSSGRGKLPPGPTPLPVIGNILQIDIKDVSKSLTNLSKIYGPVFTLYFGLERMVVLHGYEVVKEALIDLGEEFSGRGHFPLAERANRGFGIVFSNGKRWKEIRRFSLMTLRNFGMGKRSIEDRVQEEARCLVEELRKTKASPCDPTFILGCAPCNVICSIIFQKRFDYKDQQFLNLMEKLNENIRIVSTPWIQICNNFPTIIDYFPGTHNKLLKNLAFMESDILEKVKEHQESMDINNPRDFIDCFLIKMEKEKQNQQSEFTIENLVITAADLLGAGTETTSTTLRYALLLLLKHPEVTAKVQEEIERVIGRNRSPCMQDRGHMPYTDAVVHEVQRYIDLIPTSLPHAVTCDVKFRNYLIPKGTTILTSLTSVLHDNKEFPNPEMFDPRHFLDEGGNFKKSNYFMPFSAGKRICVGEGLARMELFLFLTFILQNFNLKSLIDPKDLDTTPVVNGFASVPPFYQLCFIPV
Assay: Cytochrome P450 Family 2 Subfamily C Member 19 (CYP2C19) small molecule antagonists: luciferase reporter qHTS assay (AID 1671197); further: nearly all actives have a fitted effect of over 65% in size; further: potency means the concentration at half of the fitted maximal effect
Details: P450-Glo CYP2C19 enzyme, luciferin luminescence, 1 h; series mostly up to 115 µM; activity change, negative = inhibition: at the top concentration
Outline: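 Light output is proportional to CYP2C19 activity: proluciferin substrate is converted to luciferin, then detected by a luciferin detection reagent that also stops the 1 h, 37C NADPH-driven reaction. Ketoconazole serves as positive control.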

SMILES	Potency	activity change, negative = inhibition
N#Cc1ccc(O)cc1	89.4 µM (active)	
CS(=O)(=O)c1ccc(C(=O)C2C(=O)CCCC2=O)c([N+](=O)[O-])c1	72.3 µM (active)	
CC(C)CCCCCCCOP(=O)(Oc1ccccc1)Oc1ccccc1	6.36 µM (active)	
Nc1ccc(Cc2ccc(N)c(Cl)c2)cc1Cl	6.86 µM (active)	
CC(=[OH+])/C=C(/C)[O-].CC(=[OH+])/C=C(\C)[O-].CC(=[OH+])/C=C(\C)[O-].[Fe]		10.7% (inactive)
Nc1ccc(Cl)cc1C(=O)c1ccccc1	15.9 µM (active)	
CC(C)(C)c1ccc(CSc2cnn(C(C)(C)C)c(=O)c2Cl)cc1	7.96 µM (active)	
Nc1ccccc1C(=O)Oc1ccc2ccccc2c1	35.6 µM (active)	
CC(C)(C)c1cc([N+](=O)[O-])cc(C(C)(C)C)c1O	31.7 µM (active)	
C[C@@H](Oc1ccc(Cl)cc1Cl)C(=O)O		-3.71% (inactive)
SCc1ccco1	39.9 µM (active)	
c1ccc(Nc2ccc3ccccc3c2)cc1	7.06 µM (active) and 5.64 µM (active)	
CC(=O)/C=C/c1ccc2c(c1)OCO2	14.2 µM (active)	
CC(C)Oc1cccc(NC(=O)c2ccccc2C(F)(F)F)c1	3.99 µM (active)	
OC(Cc1ccccc1Cl)(Cn1cncn1)C1(Cl)CC1 (centres undefined)	1.26 µM (active)	
CCOCn1c(-c2ccc(Cl)cc2)c(C#N)c(Br)c1C(F)(F)F	4.48 µM (active)	
CCN(CC)C(=S)[S-].CCN(CC)C(=S)[S-].[Zn+2]	49.8 µM (active)	
COP(=S)(OC)Oc1cc(Cl)c(Br)cc1Cl	17.8 µM (active)	
CC(=O)C(Cl)(Cl)Cl	54.5 µM (active)	
Clc1ccc(C(Cl)(Cl)Cl)c(Cl)c1	80.2 µM (active)	
Oc1ccc(C(c2ccc(O)cc2)(C(F)(F)F)C(F)(F)F)cc1	5 µM (active) and 2.83 µM (active)	
CC(C)(O)c1cnn2c(-c3ccc(F)c(-c4c(F)cccc4C#N)c3)cnc2n1	8.94 µM (active)	
